This is an account of results in PubChem BioAssay AID1259422 (The Scripps Research Institute Molecular Screening Center, 2018).

Screen size: about 640,000 compounds; about 9,300 (1.5%) were called active. The sample holds actives, similar compounds and a random draw of the others, so the mix is not that of the screen. Cut-off read from the data, not from the text of the source: active = inhibition above about 32%; inactive = the rest.

The assay is described as follows: TEAD-YAP interaction inhibition, primary screen, TEAD-YAP interaction inhibitor project, luminescence, HEK-TIYL cells (AID 1259422).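 Note: 0% = median of test compound wells and 100% = reference inhibitor wells.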 To be noted: TEAD-Gal4/YAP UAS-luciferase luminescence, at 9.12 µM, hits give high values.
As usually defined, the inhibition is the relative decrease from the control value, in per cent. As to `Cc1nc(Oc2cc3sc(C)nc3c3sccc23)c2c3c(sc2n1)CCCC3`, the inhibition was 4.62% (inactive).

For the compound `O=C(c1cc(N2CCOCC2)nc2ccccc12)N1CCN(c2cccc(Cl)c2)CC1`, the inhibition was -4.93% (inactive).

Turning to `Cc1ccc(S(=O)(=O)n2nc(C#N)c(C#N)c2N)cc1`, the inhibition is -5.77% (inactive).

For the compound `Cc1ccc2cc(CN(CCCO)S(=O)(=O)c3ccccc3[N+](=O)[O-])c(=O)[nH]c2c1`, the inhibition is -39.4% (inactive).

With `CCCOC(=O)C1=C(C)N(C)C(=O)NC1c1cc(Br)c(O)c(OC)c1` (centres undefined), the inhibition is 3.09% (inactive).

Consider `Cc1ccc(CCNC(=O)CCCNS(=O)(=O)c2ccc3c(c2)CCC(=O)N3)cc1`, for which the inhibition is 1.68% (inactive).

On to `O=C(c1cc2ccccc2oc1=O)N(Cc1ccccc1)c1cccc([N+](=O)[O-])c1`, for which the inhibition was 0.25% (inactive).

Consider `CC(=O)Oc1ccc(C(=O)Nc2ccncc2)cc1`, for which the inhibition was 1.93% (inactive).

For the compound `COC(=O)c1c(C)oc2c1cc(NS(=O)(=O)c1ccc(Cl)cc1)c1ccccc12`, the inhibition was 11.4% (inactive).

Take `O=C(N/N=C/c1ccc(Cl)cc1)c1ccccc1F`: the inhibition was -4.81% (inactive).

As for `O=C(N/N=C/c1cc(Br)ccc1O)c1ccc(=O)[nH]n1`, the inhibition is 14.8% (inactive).

With `Cc1ccc(Nc2nc(-c3ccc(Br)cc3)cs2)cc1Cl`, the inhibition is -7.82% (inactive).

For the compound `CCS(=O)(=O)N1CCN(c2cccc(Cl)c2)CC1`, the inhibition is 4.72% (inactive).

Turning to `Cc1cccc2c(N)c3c(nc12)CCCC3`, the inhibition is -0.9% (inactive).

As for `S=c1[nH]nc(N2CCOCC2)n1Cc1ccccc1`, the inhibition is 2.61% (inactive).

Regarding `O=C(COc1ccc(Cl)cc1Cl)N1CCCc2ccccc21`, the inhibition was -11.7% (inactive).

With `O=C(Oc1cccc(NC(=O)c2ccccc2Cl)c1)c1ccc(Br)c(S(=O)(=O)N2CCCCC2)c1`, the inhibition was 41.8% (active).

Regarding `Cc1cc(C)c(S(=O)(=O)N2CCOCC2)c(C)c1[N+](=O)[O-]`, the inhibition is -0.25% (inactive).

As for `CC(=O)N1CCc2c(sc(NC(=O)CCS(=O)(=O)c3ccccc3)c2C#N)C1`, the inhibition was 3.65% (inactive).

Take `COC(=O)c1ccc(C(=O)NCC2CCC3(CCN(Cc4ccccn4)CC3)O2)cc1` (centres undefined): the inhibition was 9.59% (inactive).

For the compound `O=C1CC(=O)Nc2cc(S(=O)(=O)N3CCCc4ccccc43)ccc2N1`, the inhibition is 5.24% (inactive).

With `Oc1ccc2ncccc2c1C(Nc1ccccn1)c1ccccc1` (centres undefined), the inhibition is 6.96% (inactive).

Turning to `COc1ccc(-c2cnnn2-c2ccc(-c3csc(N)n3)cc2)cc1`, the inhibition was 9.88% (inactive).

As for `Oc1ccc(O)c(/C=N/Nc2nnc3c(n2)[nH]c2ccccc23)c1`, the inhibition was 49% (active).

Regarding `Cc1ccc(C2C=C(c3ccc(C(C)C)cc3)Nc3nnnn32)cc1` (centres undefined), the inhibition was -3.93% (inactive).

Turning to `CNC(=O)COC(=O)c1c(Cl)cccc1Cl`, the inhibition is -0.51% (inactive).

In the case of `CCCOC(=O)c1ccc(NC(=O)c2cc(OC)c(OC)c(OC)c2)cc1`, the inhibition was -1.39% (inactive).

Regarding `Cc1ccc(Nc2nc3nonc3nc2Nc2ccccc2F)cc1`, the inhibition is 69.4% (active).

Regarding `O=c1c(-c2ccon2)coc2cc(O)ccc12`, the inhibition is -4% (inactive).

For the compound `CCOc1ccc(C2C(C#N)=C(N)N(c3cccc(C)c3)C3=C2C(=O)CC(C)(C)C3)cc1` (centres undefined), the inhibition was 56.6% (active).

In the case of `CCCCNC(=O)C(=O)NCCC1CCCCN1S(=O)(=O)c1ccc(C)cc1` (centres undefined), the inhibition was 50.6% (active).

Turning to `O=C(COc1cc(Cl)ccc1Cl)NCc1ccco1`, the inhibition is -2.94% (inactive).

Take `O=C(/C=C/c1ccc(F)cc1)NCCCCNC(=O)/C=C/c1ccc(F)cc1`: the inhibition is -6.73% (inactive).

For the compound `CCCCC(=O)NC1(C(F)(F)F)C(=O)N(C2CCCCC2)C(C)=C1C(=O)OCC` (centres undefined), the inhibition is 18.5% (inactive).

Regarding `CC(Cc1ccco1)NC(=O)Nc1ccc2c(c1)OCO2` (centres undefined), the inhibition is -9.4% (inactive).

Regarding `Cc1nccn1CC(O)COc1ccc(Br)cc1` (centres undefined), the inhibition is 5.95% (inactive).

`COc1cccc(/C=N/N=C2/NC(=O)CS2)c1O`: the inhibition is 58.3% (active).

For `CC1CN(Cc2cccc3ncccc23)Cc2ccccc2O1` (centres undefined), the inhibition was -3.29% (inactive).

On to `NC(=O)c1c(NC(=O)Cc2ccccc2)sc2c1CCCCC2`, for which the inhibition is -7.09% (inactive).

For `O=S(=O)(c1ccc2ccccc2c1)N1CCSC1c1ccc2c3c(cccc13)CC2` (centres undefined), the inhibition is -6.22% (inactive).

On to `c1ccc(-c2nc3nc(-c4cccs4)cn3nc2-c2ccccc2)cc1`, for which the inhibition was -28.9% (inactive).

Consider `Cc1c(Cl)cccc1N1C(=O)C2C3CCC(C3)C2C1=O` (centres undefined), for which the inhibition is 3.02% (inactive).

In the case of `CC(C)n1cnc2c(NC3CCN(Cc4ccccc4)CC3)nc(-c3ccc(N4CCOCC4)nc3)nc21`, the inhibition is 36.3% (active).

In the case of `CC(C)c1ccc(OCC(O)CN2CCN(c3ccccn3)CC2)cc1` (centres undefined), the inhibition was -5.32% (inactive).

Turning to `COc1ccccc1C1N=C(c2cccs2)CC(c2ccccc2O)N1` (centres undefined), the inhibition was -31.6% (inactive).

On to `OCc1cccc(-c2cnn3c(NCc4cccs4)ccnc23)c1`, for which the inhibition was 102% (active).

For the compound `Cn1nccc1Nc1cc(Nc2ccc(N3CCOCC3)cc2)ncn1`, the inhibition was 2.78% (inactive).

Turning to `Cc1ccc(S(=O)(=O)N2CCCC2C(=O)NCCO)cc1` (centres undefined), the inhibition is -1.16% (inactive).

Turning to `O=C(CSCC(=O)Nc1ccc2ccccc2c1)NCC1CCCO1` (centres undefined), the inhibition was -13.5% (inactive).

Regarding `OCCCNc1ccc2ncc(-c3ccc(N4CCOCC4)cc3)n2n1`, the inhibition is 19.8% (inactive).

As to `c1ccc2oc(=Nc3cccc4ccccc34)c(-c3nc4ccccc4[nH]3)cc2c1`, the inhibition was 41.4% (active).

For `CCc1ccccc1-n1c(SCC(=O)Nc2nc(C)cs2)nnc1-c1cccnc1`, the inhibition is 56.8% (active).

Regarding `COc1ccccc1C1C2=C(COC2=O)Nc2c1c(=O)n(C)c(=O)n2C` (centres undefined), the inhibition was 6.62% (inactive).

In the case of `COc1ccc(CC2(CCC(=O)NCc3nc(C)cs3)CCC(=O)N2)c2ccccc12` (centres undefined), the inhibition was -13.4% (inactive).

As for `COc1ccc(-n2nc3c(c2NC(=O)c2cc([N+](=O)[O-])ccc2Cl)CS(=O)C3)cc1` (centres undefined), the inhibition is 41.9% (active).

For `O=C(Nc1ccc2oc(-c3ccc(F)cc3)nc2c1)c1ccc([N+](=O)[O-])cc1`, the inhibition is 11.2% (inactive).

Take `Cc1ccc2nc(-c3cc(NC(=O)c4ccccc4C)ccc3Cl)oc2c1`: the inhibition is -11.2% (inactive).

With `O=C(NCc1ccncc1)C(=O)NCC1OCCCN1S(=O)(=O)c1cccs1` (centres undefined), the inhibition was 0.25% (inactive).

Take `N#Cc1ccc(OCC(=O)Nc2ccc3c(c2)C(=O)c2ccccc2C3=O)cc1`: the inhibition is -21.1% (inactive).

As for `CC1CCCC(NC(=O)C(C)n2c(=O)c3cccn3c3cccnc32)C1C` (centres undefined), the inhibition is 3.19% (inactive).

Regarding `OC(COc1ccccc1CNCCN1CCCCC1)CN1CCc2ccccc2C1` (centres undefined), the inhibition is 2.84% (inactive).

For `CCOC(=O)c1c(NC(=O)c2cccc(C)c2)sc2c1CCC2`, the inhibition is 1.21% (inactive).

In the case of `O=C(Nc1ccc(Br)cn1)c1ccccc1Cl`, the inhibition is -0.48% (inactive).

With `COCCNc1nc(-c2c[nH]c3ccccc23)cs1`, the inhibition was 0.65% (inactive).

As to `CC1=C(C(=O)OCCOc2ccccc2)C(c2cccc(Cl)c2Cl)C2=C(CC(c3ccccc3)CC2=O)N1` (centres undefined), the inhibition was 5.89% (inactive).

Consider `Cc1ccccc1NC(=O)CCC(=O)OCC(=O)c1ccc([N+](=O)[O-])cc1`, for which the inhibition was 7.47% (inactive).

`O=c1oc2cc(O)ccc2cc1-c1ccc(F)cc1`: the inhibition is 36% (active).

With `COc1cccc(-c2nc3ccccc3c(=O)n2NC(=O)c2cccc(C)c2)c1`, the inhibition is 5.37% (inactive).

Consider `CCC(=O)Nc1ccc(C2=NNC(=NC)SC2)cc1`, for which the inhibition was -4.44% (inactive).

In the case of `CC(=O)C1=C(c2ccc(C(C)(C)C)cc2)N(C(C)=O)n2cnnc2S1`, the inhibition was 84% (active).

Turning to `CC(=O)Oc1ccc(N(C(C)=O)S(=O)(=O)c2c(C)cc(C)cc2C)cc1`, the inhibition was -4.17% (inactive).

On to `O=S(=O)(c1ccc(Br)c2ccccc12)N1CCN(Cc2ccccc2)CC1`, for which the inhibition is 14.9% (inactive).

Take `COc1ccc2[nH]c(=O)c(CN(CCCO)Cc3nnnn3CC3CCCO3)cc2c1` (centres undefined): the inhibition is 5.17% (inactive).

As for `O=C(CSc1nc2[nH]ncc2c(=O)n1-c1ccccc1)Nc1ccc(Br)cc1F`, the inhibition is 8.04% (inactive).

For the compound `CCN1C(=O)N/C(=C/c2ccccc2OCc2ccc(C(=O)O)cc2)C1=O`, the inhibition is -1.26% (inactive).

For `COc1cccc(/C=N/Nc2ncc(C(F)(F)F)cc2Cl)c1O`, the inhibition was 49.5% (active).

Turning to `Cc1nc2ccc(C(=O)OCC(=O)c3ccc([N+](=O)[O-])cc3)cc2nc1C`, the inhibition is 3.04% (inactive).

Regarding `Oc1c(CN2CCCC2)cc(COCc2ccccc2)c2cccnc12`, the inhibition is 63% (active).

As for `O=C(CSc1nnc(NC(=O)C2CCC2)s1)NCc1cccs1`, the inhibition is 5.18% (inactive).

Take `O=C(NC1CCN(Cc2ccccc2)CC1)c1cccc(Nc2nccc3ccccc23)c1`: the inhibition is 2.07% (inactive).

Turning to `C/C(=N\NC(=O)c1ccc(CSc2nc(C)cc(C)n2)cc1)c1ccccc1O`, the inhibition was 10.2% (inactive).

As for `Clc1ccccc1-c1noc(-c2ccc(-c3ccccc3)cc2)n1`, the inhibition was 6.4% (inactive).

With `CCOC(=O)c1c(-c2ccccc2)csc1NC(=O)CNCC(C)C`, the inhibition was -3.7% (inactive).

Turning to `Cc1ccccc1CN1CCN2C(=O)[C@H](Cc3ccc(O)cc3)NC(=O)[C@H]2C1`, the inhibition is 0.18% (inactive).

Take `CCOC(=O)N1CCc2c(sc(NC(=O)/C=C/c3cccc([N+](=O)[O-])c3)c2C#N)C1`: the inhibition was 33.5% (active).

Turning to `Cc1cc(C)c(OCC(O)Cn2c(C)nc3ccccc32)c(C)c1` (centres undefined), the inhibition was 35.1% (active).

`COc1ccc(Cl)cc1NC(=O)c1cnc(N2CCN(c3ncccn3)CC2)c2ccccc12`: the inhibition was 12.9% (inactive).

For the compound `CC1=NN(c2ccccc2)C(=O)C1/C=C1\SC(=O)NC1=O` (centres undefined), the inhibition is 13.7% (inactive).

Consider `CCOc1ccc(-c2cn(-c3ccc(OC)cc3)c(SCC(=O)Nc3ccccc3C)n2)cc1`, for which the inhibition is -24.2% (inactive).

Consider `CCCOCCOC(=O)c1[nH]c2c(c1C)C(=O)CC(c1ccc(OC)cc1)C2` (centres undefined), for which the inhibition is -2.72% (inactive).

Consider `CCCCSc1nnc2c(n1)OC(c1cccc(Cl)c1)Nc1ccccc1-2` (centres undefined), for which the inhibition was -39.8% (inactive).

`COc1c(C(=O)Nc2ccc(NC(C)=O)cc2)ccc2ccccc12`: the inhibition was -28.1% (inactive).

For `Cc1cccc(N2CCN(C(=O)Cn3ncc4c(=O)oc5ccccc5c43)CC2)c1C`, the inhibition is 63% (active).

As for `Cn1nc(CC(=O)Nc2ccc(F)c(F)c2)c2ccccc2c1=O`, the inhibition is 46.9% (active).
